Source: PubChem BioAssay (NCI)
About 83,000 compounds went through this panel and 20% of them were active in at least one assay; those are over-represented in the sample as a whole.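 Values shown are percent growth following 48 h exposure of cells in 96-well plates to a single concentration of compound; below 10 was considered active.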 Values without a mark were called inactive. The source made the active and inactive calls.

System: MCF7 breast
Assay: NCI-60 one-dose screen, 48 h (100 = growth as untreated, 0 = no growth, -100 = all killed)
Settings: 10 µM unless noted

**Q.** For `COc1ccc(/C=N/NC(=O)Cn2c(-c3ccc(S(C)(=O)=O)cc3)nc3ccccc32)cc1`, which growth is on record?
**A.** 88.6%

**Q.** For `CN(C)CCCn1c2c(c3ccncc3c1=O)C(=O)c1ccccc1-2`, which growth is on record?
**A.** 1.65% (active)

**Q.** Which growth does the source give for `OC1(c2ccccc2)c2ccccc2N(c2ccccc2)c2ccc(Cl)cc21` (stereo not given) here?
**A.** -88% (active)

**Q.** For `CC1(/C=C/c2ccc(-c3ccccc3)cc2)CCn2cnc3ncnc(c32)N1O` (stereo not given), which growth is on record?
**A.** 8.15% (active)

**Q.** With `C=C1C(=O)O[C@H]2[C@H]1CC/C(COC(=O)/C=C\C(=O)NCc1ccc(Cn3c(=O)sn(CCCCl)c3=O)cc1)=C\CC[C@@]1(C)O[C@@H]21` as the compound, how does the growth read?
**A.** 41.8%

**Q.** With `C#Cc1cccc(NC(=O)C2CCCCN2C(=O)CCl)c1` (stereo not given) as the compound, how does the growth read?
**A.** -7.64% [8.25 µM] (active)

**Q.** How did the growth turn out when `O=C1CCCC1[n+]1ccccc1` (stereo not given) was run?
**A.** 93%

**Q.** `N#C/C(=C\c1ccc(-c2cccc(Cl)c2)o1)C(=O)Nc1ncc(Cc2ccc(Cl)cc2)s1` was tested. Which growth did it give?
**A.** 54.4%

**Q.** How did the growth turn out when `O=S(O)c1cc(Cl)cc(Cl)c1OCc1ccccc1` was run?
**A.** 100%

**Q.** With `O=C(C1=Cc2cc3ccccc3n2Cc2cnnn21)c1ccc(F)cc1` as the compound, how does the growth read?
**A.** 94%

**Q.** Which growth does the source give for `CC(C)Cc1nc(Nc2ccccc2)[nH]c(=O)c1C#N` here?
**A.** 53.4%

**Q.** `C[N+]1=C(/C=C/c2ccccc2Cl)C(C)(C)c2ccccc21` was tested. Which growth did it give?
**A.** 94.7%

**Q.** With `CSc1ccc(N2C(=N)C(=S)N(c3ccc(C)cc3)C2=O)cc1` as the compound, how does the growth read?
**A.** 85.4%

**Q.** How did the growth turn out when `CC[C@H](Nc1nc(N)nc(C)c1C#N)c1nc2cccc(CN(C)c3ncc(C(=O)NO)cn3)c2c(=O)n1-c1ccccc1` was run?
**A.** 10.8%

**Q.** How did the growth turn out when `CC(C)CCC[C@@H](C)[C@H]1CC[C@H]2[C@@H]3CC=C4c5sc(Nc6cc(C(F)(F)F)cc(C(F)(F)F)c6)nc5CC[C@]4(C)[C@H]3CC[C@]12C` was run?
**A.** 107%

**Q.** `N#CC1=C(N)Oc2c(sc3c(F)cccc23)C1c1ccc([N+](=O)[O-])cc1` (stereo not given) was tested. Which growth did it give?
**A.** -18.1% (active)

**Q.** For `c1ccc(-c2c(-c3ccccc3)[n+](Cc3ccc4ccccc4c3)cn2Cc2ccc3ccccc3c2)cc1`, which growth is on record?
**A.** -83.8% (active)

**Q.** `O=C(CSc1nnnn1-c1ccccc1)Nc1ccc(Oc2ccccc2)cc1` was tested. Which growth did it give?
**A.** 102%

**Q.** With `Cc1ccc2c(c1)nc(C)n2-c1ncnc2c1CC(C)c1cc(O)ccc1N2C` (stereo not given) as the compound, how does the growth read?
**A.** 19.8%

**Q.** `Fc1ccc2[nH]cc(-c3nc(-c4c[nH]c5c(Cl)nccc45)cs3)c2c1` was tested. Which growth did it give?
**A.** 45.8%

**Q.** Which growth does the source give for `COc1ccc(Oc2ccc(/C=C/C(=O)c3ccc(OC)c(OC)c3)cc2)cc1` here?
**A.** 56.3%

**Q.** For `CCCCC#Cc1c(I)n(C2OC(CO[Si](C)(C)C(C)(C)C)C3OC(C)(C)OC32)c(=O)n(C(=O)c2ccccc2)c1=O` (stereo not given), which growth is on record?
**A.** 28.9%

**Q.** How did the growth turn out when `O=C(N/N=C/c1ccc(Cl)cc1)c1ccc(NC(=O)c2ccccn2)cc1` was run?
**A.** 52.3%

**Q.** With `COc1cc(-c2cc(-c3ccc(Nc4nc(Nc5ccc(Cl)cc5)nc(Nc5ccc(Cl)cc5)n4)cc3)no2)cc(OC)c1OC` as the compound, how does the growth read?
**A.** 49.4%

**Q.** For `NCCCNc1nc2ccccc2c2c(=O)c3cc(Cl)ccc3sc12`, which growth is on record?
**A.** -75.4% (active)

**Q.** `Cc1ccc(OCCOCCOCCOCCOCCOc2ccc(C)n(O)c2=S)c(=S)n1O` was tested. Which growth did it give?
**A.** 11.5%

**Q.** Which growth does the source give for `CC1(C)CC(=O)C2=C(C1)C(c1ccc(Cl)cc1)n1ncc(C#N)c1N2` (stereo not given) here?
**A.** 95.4%

**Q.** For `CN(C)/C(N)=N/N=C(\c1ccccc1)c1ccccn1`, which growth is on record?
**A.** 105%

**Q.** With `c1ccc(Nc2nc3c(s2)CCc2c[nH]cc2-3)nc1` as the compound, how does the growth read?
**A.** 65.1%

**Q.** How did the growth turn out when `COc1cc2c(cc1OCCCN1CCN(C(=S)SCCC(C#N)(c3ccccc3)c3ccccc3)CC1)N=C[C@@H]1CCCN1C2=O` was run?
**A.** -86.1% (active)

**Q.** For `O=C(NCCCCCCNC(=O)OCc1ccc2c(Cl)cc(Cl)c(O)c2n1)OCc1ccc2c(Cl)cc(Cl)c(O)c2n1`, which growth is on record?
**A.** -36.7% (active)

**Q.** `O=C(/C=C/c1ccccc1)N(C1CCCCC1)C1CCCCC1` was tested. Which growth did it give?
**A.** 88.4%

**Q.** Which growth does the source give for `C=CCn1cc(-c2nc3ccccc3s2)c2cc(-c3ccc4c5c(cccc35)C(=O)N(CCO)C4=O)ccc21` here?
**A.** 80.2%

**Q.** With `COc1cc(/C=C/C(=O)c2cccc(-n3cc(-c4ccc(Cl)cc4)[nH]c3=O)c2)ccc1O` as the compound, how does the growth read?
**A.** 9.8% (active)

**Q.** Which growth does the source give for `O=C1Nc2ccc(Cl)cc2/C1=C/c1ccc[nH]1` here?
**A.** 16.2%

**Q.** How did the growth turn out when `Cn1c2ccccc2c2c3c(c4c5cc(Br)ccc5n(C)c4c21)C(=O)N(O)C3=O` was run?
**A.** 10.7%

**Q.** How did the growth turn out when `O=S(=O)(NCCNc1nccc(-c2c(-c3ccc(F)c(O)c3)nc3sccn23)n1)c1ccc(Cl)cc1` was run?
**A.** 13.5%

**Q.** `Cc1ccc(OCCOCCOCCOc2ccc(C)n(O)c2=S)c(=S)n1O` was tested. Which growth did it give?
**A.** 20.3%

**Q.** `C[C@@H]1NC(=O)[C@H](Cc2ccccc2)N(Cc2cccnc2)C1=O` was tested. Which growth did it give?
**A.** 91.5%

**Q.** How did the growth turn out when `C=CC(CC(c1ccccc1)(c1ccccc1)c1ccccc1)N(CC)CC` (stereo not given) was run?
**A.** 73%

System: HCT-116 colon
Assay: as above
Settings: 10 µM unless noted

**Q.** For `COc1ccc(/C=N/NC(=O)Cn2c(-c3ccc(S(C)(=O)=O)cc3)nc3ccccc32)cc1`, which growth is on record?
**A.** 91.7%

**Q.** With `CN(C)CCCn1c2c(c3ccncc3c1=O)C(=O)c1ccccc1-2` as the compound, how does the growth read?
**A.** -18.7% (active)

**Q.** How did the growth turn out when `OC1(c2ccccc2)c2ccccc2N(c2ccccc2)c2ccc(Cl)cc21` (stereo not given) was run?
**A.** -85.9% (active)

**Q.** Which growth does the source give for `CC1(/C=C/c2ccc(-c3ccccc3)cc2)CCn2cnc3ncnc(c32)N1O` (stereo not given) here?
**A.** 20.2%

**Q.** Which growth does the source give for `C=C1C(=O)O[C@H]2[C@H]1CC/C(COC(=O)/C=C\C(=O)NCc1ccc(Cn3c(=O)sn(CCCCl)c3=O)cc1)=C\CC[C@@]1(C)O[C@@H]21` here?
**A.** 26.6%

**Q.** For `C#Cc1cccc(NC(=O)C2CCCCN2C(=O)CCl)c1` (stereo not given), which growth is on record?
**A.** -30.7% [8.25 µM] (active)

**Q.** Which growth does the source give for `O=C1CCCC1[n+]1ccccc1` (stereo not given) here?
**A.** 79.6%

**Q.** `N#C/C(=C\c1ccc(-c2cccc(Cl)c2)o1)C(=O)Nc1ncc(Cc2ccc(Cl)cc2)s1` was tested. Which growth did it give?
**A.** 41.9%

**Q.** `O=S(O)c1cc(Cl)cc(Cl)c1OCc1ccccc1` was tested. Which growth did it give?
**A.** 96.2%

**Q.** For `O=C(C1=Cc2cc3ccccc3n2Cc2cnnn21)c1ccc(F)cc1`, which growth is on record?
**A.** 97.9%

**Q.** How did the growth turn out when `CC(C)Cc1nc(Nc2ccccc2)[nH]c(=O)c1C#N` was run?
**A.** 54.7%

**Q.** With `C[N+]1=C(/C=C/c2ccccc2Cl)C(C)(C)c2ccccc21` as the compound, how does the growth read?
**A.** 90.8%

**Q.** With `CSc1ccc(N2C(=N)C(=S)N(c3ccc(C)cc3)C2=O)cc1` as the compound, how does the growth read?
**A.** 93.7%

**Q.** With `CC[C@H](Nc1nc(N)nc(C)c1C#N)c1nc2cccc(CN(C)c3ncc(C(=O)NO)cn3)c2c(=O)n1-c1ccccc1` as the compound, how does the growth read?
**A.** -19.7% (active)

**Q.** How did the growth turn out when `CC(C)CCC[C@@H](C)[C@H]1CC[C@H]2[C@@H]3CC=C4c5sc(Nc6cc(C(F)(F)F)cc(C(F)(F)F)c6)nc5CC[C@]4(C)[C@H]3CC[C@]12C` was run?
**A.** 99.3%

**Q.** `N#CC1=C(N)Oc2c(sc3c(F)cccc23)C1c1ccc([N+](=O)[O-])cc1` (stereo not given) was tested. Which growth did it give?
**A.** -84.8% (active)

**Q.** Which growth does the source give for `c1ccc(-c2c(-c3ccccc3)[n+](Cc3ccc4ccccc4c3)cn2Cc2ccc3ccccc3c2)cc1` here?
**A.** -87.5% (active)

**Q.** With `O=C(CSc1nnnn1-c1ccccc1)Nc1ccc(Oc2ccccc2)cc1` as the compound, how does the growth read?
**A.** 104%

**Q.** For `Cc1ccc2c(c1)nc(C)n2-c1ncnc2c1CC(C)c1cc(O)ccc1N2C` (stereo not given), which growth is on record?
**A.** 15.4%

**Q.** `Fc1ccc2[nH]cc(-c3nc(-c4c[nH]c5c(Cl)nccc45)cs3)c2c1` was tested. Which growth did it give?
**A.** 39.6%

**Q.** For `COc1ccc(Oc2ccc(/C=C/C(=O)c3ccc(OC)c(OC)c3)cc2)cc1`, which growth is on record?
**A.** 69.3%

**Q.** For `CCCCC#Cc1c(I)n(C2OC(CO[Si](C)(C)C(C)(C)C)C3OC(C)(C)OC32)c(=O)n(C(=O)c2ccccc2)c1=O` (stereo not given), which growth is on record?
**A.** 14.7%

**Q.** Which growth does the source give for `O=C(N/N=C/c1ccc(Cl)cc1)c1ccc(NC(=O)c2ccccn2)cc1` here?
**A.** 5.15% (active)

**Q.** With `COc1cc(-c2cc(-c3ccc(Nc4nc(Nc5ccc(Cl)cc5)nc(Nc5ccc(Cl)cc5)n4)cc3)no2)cc(OC)c1OC` as the compound, how does the growth read?
**A.** 66.2%

**Q.** With `NCCCNc1nc2ccccc2c2c(=O)c3cc(Cl)ccc3sc12` as the compound, how does the growth read?
**A.** -92.5% (active)

**Q.** How did the growth turn out when `Cc1ccc(OCCOCCOCCOCCOCCOc2ccc(C)n(O)c2=S)c(=S)n1O` was run?
**A.** 18%

**Q.** `CC1(C)CC(=O)C2=C(C1)C(c1ccc(Cl)cc1)n1ncc(C#N)c1N2` (stereo not given) was tested. Which growth did it give?
**A.** 98.4%

**Q.** `CN(C)/C(N)=N/N=C(\c1ccccc1)c1ccccn1` was tested. Which growth did it give?
**A.** 89.5%

**Q.** `c1ccc(Nc2nc3c(s2)CCc2c[nH]cc2-3)nc1` was tested. Which growth did it give?
**A.** 72.2%

**Q.** How did the growth turn out when `COc1cc2c(cc1OCCCN1CCN(C(=S)SCCC(C#N)(c3ccccc3)c3ccccc3)CC1)N=C[C@@H]1CCCN1C2=O` was run?
**A.** -93.5% (active)

**Q.** With `O=C(NCCCCCCNC(=O)OCc1ccc2c(Cl)cc(Cl)c(O)c2n1)OCc1ccc2c(Cl)cc(Cl)c(O)c2n1` as the compound, how does the growth read?
**A.** -54.7% (active)

**Q.** Which growth does the source give for `O=C(/C=C/c1ccccc1)N(C1CCCCC1)C1CCCCC1` here?
**A.** 57.6%

**Q.** `C=CCn1cc(-c2nc3ccccc3s2)c2cc(-c3ccc4c5c(cccc35)C(=O)N(CCO)C4=O)ccc21` was tested. Which growth did it give?
**A.** 96.7%

**Q.** Which growth does the source give for `COc1cc(/C=C/C(=O)c2cccc(-n3cc(-c4ccc(Cl)cc4)[nH]c3=O)c2)ccc1O` here?
**A.** 21.5%

**Q.** Which growth does the source give for `O=C1Nc2ccc(Cl)cc2/C1=C/c1ccc[nH]1` here?
**A.** 87.1%

**Q.** Which growth does the source give for `Cn1c2ccccc2c2c3c(c4c5cc(Br)ccc5n(C)c4c21)C(=O)N(O)C3=O` here?
**A.** 4.46% (active)

**Q.** Which growth does the source give for `O=S(=O)(NCCNc1nccc(-c2c(-c3ccc(F)c(O)c3)nc3sccn23)n1)c1ccc(Cl)cc1` here?
**A.** 16.7%

**Q.** Which growth does the source give for `Cc1ccc(OCCOCCOCCOc2ccc(C)n(O)c2=S)c(=S)n1O` here?
**A.** 9.46% (active)

**Q.** Which growth does the source give for `C[C@@H]1NC(=O)[C@H](Cc2ccccc2)N(Cc2cccnc2)C1=O` here?
**A.** 71%

**Q.** How did the growth turn out when `C=CC(CC(c1ccccc1)(c1ccccc1)c1ccccc1)N(CC)CC` (stereo not given) was run?
**A.** 43.9%
